Sampled rows, rich in hits. Any-hit rate of the full collection: about 7.9%.
KB-V1 MDR tox – KB-V1 MDR subline cytotoxicity; 3.4% of 400,000 active; KB-V1 MDR cells viability, CellTiter-Glo, 72 h; Potency, µM (series often up to 46.1 µM), hits mostly cytotoxic; note: % is set by controls: 0 for no effect and ±100 for the full control effect; nearly all actives have a fitted effect of over 60% in size
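KB-V1 MDR subline cells in DMEM (phenol-red free, 10% FBS) exposed to compounds in qHTS concentration series for 72 h at 37 degrees C. Viability read by CellTiter-Glo luminescence; concentration-effect curves fitted after normalization and correction.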
MCF10A rereplic – inducers of DNA re-replication in MCF 10A breast cells; AID 624296; 2.9% of 350,000 active; MCF 10A DNA re-replication, Hoechst nuclear intensity, 48 h; Potency, µM (doses to about 46.1 µM), inactives show at the top dose activity, positive = re-replication, actives largely listed as activators; note: % of control where 0% means no effect; nearly all actives have a fitted effect of over 50% in size
KB-3-1 cytotox – kills parental KB-3-1 adenocarcinoma cells. KB-3-1 viability, CellTiter-Glo ATP luminescence, 72 h. Potency, µM (series often up to 46.1 µM), actives largely listed as cytotoxic. 1.4% of 400,000 active. AID 1347075; note: % is set by controls: 0 for no effect and ±100 for the full control effect; nearly all actives have a fitted effect of over 60% in size
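KB-3-1 parental drug-naive adenocarcinoma cells in DMEM/10% FBS, incubated 72 h at 37 C with pin-transferred compounds across a concentration series. Viability by CellTiter-Glo luminescence; concentration-response curves fitted after normalization.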
HT1080NT lethal – kills 2HG-producing HT-1080-NT fibrosarcoma cells; HT-1080-NT fibrosarcoma viability, CellTiter-Glo ATP luminescence, 48 h; Potency, µM (highest dose often 46.1 µM), for inactives: at the top dose activity, negative = less viability, hits mostly cytotoxic; 1.6% of 360,000 active; AID 686970;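 note: NT is the 2HG producing partner of a matched IDH1 knockdown line; 0% = DMSO-treated cells and -100% = media-only wells without cells; nearly all actives have a fitted effect of over 55% in size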
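HT-1080-NT fibrosarcoma cells (2HG-overproducing), 750 cells/well in RPMI with 5% FBS, dosed after 2 h and incubated 48 h at 37C. CellTiter-Glo luminescence normalized to DMSO and no-cell wells; concentration-response curves fitted and classed.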
SW480 rerep – DNA re-replication induction in SW480 cells; 1.8% of 340,000 active; Potency, µM (top dose mostly 46.1 µM), inactives show at the highest dose re-replication activation, actives largely listed as activators; AID 624297; SW480 DNA re-replication, Hoechst DNA content imaging, 48 h; note: % of control where 0% means no effect; nearly all actives have a fitted effect of over 55% in size
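Readout is total intensity of Hoechst-stained nuclei, excited at 405 nm and collected at 500-530 nm. Compound treatment lasted 48 hr at 37 C in 5% CO2 before staining.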
HT1080 IDH1KD tx – kills HT-1080 cells with IDH1 knockdown. HT-1080 IDH1 knockdown viability, ATP luminescence, 48 h. Potency, µM (doses to about 46.1 µM), for inactives: at the highest dose activity, negative = toxicity, most hits filed as cytotoxic. 2% of 360,000 active. AID 686971;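 note: 0% = DMSO wells and -100% = cell-free medium wells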
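CellTiter-Glo luminescence after 48 h compound exposure at 37 degrees C of IDH1-knockdown HT-1080 cells in 5% FBS RPMI. %Activity scaled between DMSO wells and cell-free media wells, with curves fitted and assigned curve classes.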
Active calls of the source: *. Calls come from the whole dose curve; as a rule, active = well fitted curve in the direction sought with a large enough effect; inconclusive = small, poorly fitted or top-dose-only effect, or another doubt; inactive = no such curve, though single readings can be large; an effect the other way counts as inactive or inconclusive. Potency is the fitted concentration of half-maximal effect.

`COc1ccc(CCn2c(=N)c(C(=O)NCc3ccco3)cc3c(=O)n4ccccc4nc32)cc1` gave KB-V1 MDR tox 23µM*, MCF10A rereplic 9.2µM*, KB-3-1 cytotox inactive, HT1080NT lethal inconclusive, SW480 rerep 14% and HT1080 IDH1KD tx 13µM*.
Screening O=C(O)CCC(=O)N1CCN(c2nc(-c3ccccc3)c3ccccc3n2)CC1 returned KB-V1 MDR tox inactive, MCF10A rereplic 21µM*, KB-3-1 cytotox inactive, HT1080NT lethal -2%, SW480 rerep -5% and HT1080 IDH1KD tx 7%.
For Fc1ccc(CSc2ncnc3scc(-c4ccccc4)c23)cc1 the results were KB-V1 MDR tox 15µM*, MCF10A rereplic 22%, KB-3-1 cytotox inactive, HT1080NT lethal 2%, SW480 rerep 0% and HT1080 IDH1KD tx -2%.
Cc1cc(C(=O)NNC(=O)Nc2ccc(Cl)cc2)no1 was read as KB-V1 MDR tox inactive, MCF10A rereplic 4%, KB-3-1 cytotox inactive, HT1080NT lethal 12%, SW480 rerep -12% and HT1080 IDH1KD tx 0%.
CCN(CC)c1ccc(C(=O)Nc2cccc(F)c2)cc1 was read as KB-V1 MDR tox inactive, MCF10A rereplic inconclusive, KB-3-1 cytotox inactive, HT1080NT lethal inconclusive, SW480 rerep 13µM* and HT1080 IDH1KD tx inconclusive.
For Cc1cc(C)nc(N2CCC(C(=O)N3CCN(c4cc(Cl)ccc4C)CC3)CC2)n1 the results were KB-V1 MDR tox 4.1µM*, MCF10A rereplic inconclusive, KB-3-1 cytotox inconclusive, HT1080NT lethal inconclusive, SW480 rerep inconclusive and HT1080 IDH1KD tx inconclusive.
For COC(=O)c1ccc(Nc2cc(C)nc3ccccc23)cc1 the results were KB-V1 MDR tox inconclusive, MCF10A rereplic inconclusive, KB-3-1 cytotox inconclusive, HT1080NT lethal 18µM*, SW480 rerep inconclusive and HT1080 IDH1KD tx 21µM*.
For CCOCCCNC(=S)N(Cc1ccccc1)Cc1nc2ccccc2c(=O)[nH]1 the results were KB-V1 MDR tox inactive, MCF10A rereplic 6%, KB-3-1 cytotox inactive, HT1080NT lethal -16%, SW480 rerep 2% and HT1080 IDH1KD tx -10%.
Cc1cc(C)c(C(=O)/C=C/C=C/c2ccccc2)c(=O)[nH]1 was read as KB-V1 MDR tox inactive, MCF10A rereplic inconclusive, KB-3-1 cytotox inactive, HT1080NT lethal -3%, SW480 rerep -1% and HT1080 IDH1KD tx -3%.
`Cc1ccc(Nc2nc(NCC3CCCO3)nc(N)c2[N+](=O)[O-])cc1` (stereo not given) gave KB-V1 MDR tox 21µM*, MCF10A rereplic 12%, KB-3-1 cytotox inactive, HT1080NT lethal -20%, SW480 rerep 29% and HT1080 IDH1KD tx -18%.
For COc1cccc2c1C(=O)c1c(O)c3c(c(O)c1C2=O)CC(O)(C(C)=O)CC3OC1CC(N(C)C)C(O)C(C)O1 (stereo not given) the results were KB-V1 MDR tox 7.3µM*, MCF10A rereplic -1%, KB-3-1 cytotox inconclusive, HT1080NT lethal inconclusive, SW480 rerep inconclusive and HT1080 IDH1KD tx 0.73µM*.
Screening Cn1c(=O)c2c(ncn2CCOc2cccc(Br)c2)n(C)c1=O returned KB-V1 MDR tox inconclusive, MCF10A rereplic 7%, KB-3-1 cytotox 10µM*, HT1080NT lethal inconclusive, SW480 rerep 6% and HT1080 IDH1KD tx -14%.
COc1ccc(CN(Cc2ccccn2)C(=O)CN2C(=O)C(C)Oc3ccccc32)cc1 (stereo not given) was read as KB-V1 MDR tox 2.1µM*, MCF10A rereplic 28%, KB-3-1 cytotox inactive, HT1080NT lethal 6%, SW480 rerep 14% and HT1080 IDH1KD tx 10%.
Screening NC(Cc1ccc(C(F)(F)F)cc1)c1csc(Nc2cnccn2)n1 (stereo not given) returned KB-V1 MDR tox inactive, KB-3-1 cytotox inactive, HT1080NT lethal inconclusive and HT1080 IDH1KD tx inconclusive.
Screening CCOc1ccc(C2C=C(c3cccc(OC)c3)Nc3nnnn32)cc1 (stereo not given) returned KB-V1 MDR tox inactive and KB-3-1 cytotox inactive.

Compound activity deposited in PubChem BioAssay by National Center for Advancing Translational Sciences (NCATS).
